This is one part of a sample in which hits are shown more often than they occur.
14-3-3 PPI: modulators of 14-3-3 gamma protein binding, primary screen, biochemical, fluorescence polarization. 0.19% of 160,000 active. inhibition, % at 40 µM. 14-3-3 protein gamma (Homo sapiens), P61981. FP, 14-3-3gamma / TMR-pS259-Raf peptide binding; in the data active = inhibition above about 30%
Target sequence (P61981 whole entry, looked up): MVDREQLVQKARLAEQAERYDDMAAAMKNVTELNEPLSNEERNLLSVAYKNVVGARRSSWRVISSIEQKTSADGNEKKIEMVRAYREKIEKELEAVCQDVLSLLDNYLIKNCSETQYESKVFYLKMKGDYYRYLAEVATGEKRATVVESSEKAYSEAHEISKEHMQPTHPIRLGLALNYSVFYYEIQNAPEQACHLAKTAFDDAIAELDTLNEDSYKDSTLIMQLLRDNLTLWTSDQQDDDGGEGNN
Numbers stand for hits; i = inactive.

SMILES	14-3-3 PPI
CC1=NC(C(F)(F)F)(C(F)(F)F)c2c(n(CCc3c(C)[nH]c4ccccc34)c(=O)[nH]c2=O)N1	i
CCc1ccc(S(=O)(=O)N=C2C=C(Nc3ccccc3)C(=O)c3ccccc32)cc1	i
O=c1[nH]cc(NCCO)c(=O)[nH]1	30.6
O=C1c2ccccc2C(=O)c2c1ccc(C(=O)N1CCCC1)c2NCCO	i
CC1=C(C(=O)OCc2ccccc2)C(c2ccccc2Br)C2=C(CCCC2=O)N1 (stereo unspecified)	i
O=C1c2cccc3c(NCCO)ccc(c23)C(=O)N1c1ccccc1	195.8
CCOc1ccc(-c2n[nH]c3c2C(c2ccc(OC)cc2)N(c2ccc(Br)cc2)C3=O)cc1 (stereo unspecified)	i
Cc1cc(=S)cc(C)n1Cc1ccco1	i
CCOc1ccc(NC2=CC(=NS(=O)(=O)c3ccc(CC)cc3)c3ccccc3C2=O)cc1	i
CN(C)CCN1C(=O)C(=O)/C(=C(/O)c2ccccc2)C1c1ccc2c(c1)OCO2 (stereo unspecified)	i
CCN1/C(=C/c2ccc3cc(OC)ccc3[n+]2CC)Sc2ccc(C)cc21	42.2
Cc1ccc(CNC(=O)c2cc(=O)[nH]c3ccc(S(=O)(=O)N4CCCC(C)C4)cc23)cc1 (stereo unspecified)	i
COc1ccc(-n2nc3c(c2NC(=O)c2ccccc2I)CSC3)cc1	i
C=CCSc1nnc2c(n1)OC(c1cccc(F)c1)Nc1ccccc1-2 (stereo unspecified)	i
O=C(O)c1ccc2c3c(cccc13)C(=O)N(c1ccc(Cl)cc1)C2=O	i
CCc1ccc(C2Nc3ccc(Br)cc3-c3nnc(SC)nc3O2)cc1 (stereo unspecified)	i
O=C(CSc1nnc2ccccn12)Nc1ccc2ccccc2c1	i
Clc1ccc(-c2nc3ncccn3c2Nc2ccc3c(c2)OCO3)cc1	i
Cc1ccc(-c2c(C(=O)Nc3ccc(N(C)C)cc3)oc(=O)c3ccccc23)cc1	39
N=C1C(c2nc3ccccc3c(=O)[nH]2)=C(O)CN1c1ccc2c(c1)OCO2	i
O=C1c2ccc(Oc3ccc([N+](=O)[O-])cc3)cc2C(=O)N1c1ccc(-c2ccc([N+](=O)[O-])cc2)cc1	i
COc1cc2nc(SCC(=O)Nc3c(C)cc(C)cc3C)n3nc(C)nc3c2cc1OC	i
Cc1ccc(CSc2nnc3c(n2)OC(c2ccsc2)Nc2ccccc2-3)cc1 (stereo unspecified)	i
CCC1SC2=NC(C)=C(C(=O)OCc3ccccc3)C(c3ccc(Cl)cc3)N2C1=O (stereo unspecified)	i
CCN(CC)c1ccc2cc(C(=O)c3cc4ccc(N(CC)CC)cc4oc3=O)c(=O)oc2c1	77.2
SMILES	14-3-3 PPI
CSc1nnc2c(n1)OC(C1CC=C(C)CC1C)Nc1ccccc1-2 (stereo unspecified)	83.2
O=C(COc1ccccc1)Nc1ccc(NC(=O)c2ccccc2)cc1	i
Clc1ccc(Sc2c(-c3ccccc3)nc3ncccn23)cc1	39
Cc1ccc(S(=O)(=O)n2nc(OC(=O)c3ccc(Cl)c([N+](=O)[O-])c3)cc2N)cc1	i
COc1ccc2c3c(cccc13)OCC2=O	i
COc1ccc2oc(=O)c(C(=O)C[n+]3ccc(N(C)C)cc3)cc2c1	41
COc1ccc(C2CC(C(F)(F)F)n3nc(C(=O)Nc4ccccn4)cc3N2)cc1 (stereo unspecified)	i
Cc1cccc(-c2nc3ccccc3c(=O)[nH]2)c1	i
COCCNC(=O)c1ccc2c(c1)nc(C)n2-c1ccccc1OC	i
C/C(O)=c1/c(=O)nc2cccc3c2=c1c1ccccc1c3=O	35
O=C1c2cccc(Cl)c2C(=O)c2c1cccc2N1CCOCC1	i
CCOC(=O)C1=CN(C)C=C(C(=O)OCC)C1c1ccc2c(c1)OCO2	i
O=C(Cc1ccc(-n2c(=S)[nH]c3ccccc3c2=O)cc1)N1CCN(c2cccc(C(F)(F)F)c2)CC1	i
CC1=CN2C(=NC(=O)CC2(C)C(=O)NC2CCCCC2C)C=C1 (stereo unspecified)	i
Oc1ccc2ccccc2c1C=Nc1cccn2cc(-c3ccccc3)nc12	92.8
CCOC(=O)CCCSc1nc2sc3c(c2c(=O)n1-c1ccccc1)CCCC3	i
CN1c2ccc(I)cc2C(C)(C)C12C=Cc1cc([N+](=O)[O-])ccc1O2 (stereo unspecified)	i
O=C(CSc1nc2c(sc3ccccc32)c(=O)n1CCc1c[nH]c2ccccc12)NCc1ccccc1	i
CCn1c(CSc2nc3ccccc3n2C)nc2ccccc21	i
COc1ccc(C(C)=O)c2c(O)cccc12	i
CCOc1ccccc1-n1c(SCC(N)=O)nnc1-c1cccnc1	i
CCN1C(=O)c2cccc3c(S(=O)(=O)N4CCCc5ccccc54)ccc1c23	33
CSc1nnc2c(n1)OC(c1ccccc1F)Nc1ccc(Br)cc1-2 (stereo unspecified)	i
C#CCS(=O)(=O)c1cccc2cccnc12	i
Nc1ccc2c3c(cccc13)C(=O)N(c1ccccc1)C2=O	86.8
SMILES	14-3-3 PPI
O=[N+]([O-])c1cc(Oc2cccnc2)cc(Sc2ccccc2)c1	i
NCCNc1ccc2c3c(cccc13)C(=O)N(c1ccc(Cl)cc1)C2=O	62.9
O=C(NCCC1=CCCCC1)c1ccc2c(c1)N(Cc1ccc(F)cc1)C(=O)CS2	i
COc1ccc2nc(NC(=O)CCC(=O)OC3CCC(C)C(C)C3)sc2c1 (stereo unspecified)	i
Cc1cccc(CCN=c2c([N+](=O)[O-])nn(-c3ccc4c(c3)OCCO4)n2O)c1	72
COCCCN1C(=S)NC2c3cc(C)ccc3OC1(C)C2C(=O)Nc1ccc(C)cc1C (stereo unspecified)	i
Cc1c(Br)c(C(F)(F)F)nn1CC(=O)Nc1cc(Oc2ccc(I)cc2)cc([N+](=O)[O-])c1	i
O=C(NC1CCCC1)C1CCC(Cn2c(=S)[nH]c3ccccc3c2=O)CC1 (stereo unspecified)	i
O=C(COc1ccc([N+](=O)[O-])cc1)Nc1ccccn1	i
Cn1c(CNc2ccc(Cl)cc2)nc2ccccc21	i
Cc1ccccc1Nc1ccc2noc3c2c1C(=O)c1ccccc1-3	i
CCOC(=O)C1=C(C)NC2=C(C(=O)CC(C)(C)C2)C1c1ccccn1 (stereo unspecified)	i
COc1ccc(NC(=O)c2c(C)c(-c3ccc(C)cc3)nc3ccccc23)cc1	i
CCN1C(=O)c2ccc(S(=O)(=O)N3CCCCCC3)c3cccc1c23	i
CCCCSc1nnc2c(n1)OC(c1cccc(OC)c1OC)Nc1ccccc1-2 (stereo unspecified)	i
COCCn1c(=O)[nH]c2cc(C(=O)NCc3ccc(OC)cc3)ccc2c1=O	i
N#Cc1cc(Oc2ccc(OCc3ccccc3)cc2)nc2ccccc12	i
CCCOc1ccc(C2/C(=C(/O)c3ccccc3)C(=O)C(=O)N2CCCN(C)C)cc1OC (stereo unspecified)	35
CCOC(=O)c1ccc(NC(=O)Cn2cccc2)cc1	i
CCOc1ccc(N(CC)C(=O)c2cc3cc4ccc(OC)cc4nc3o2)cc1	i
O=C(O)c1cccc(NC2=C(N3CCCC3)C(=O)c3ccccc3C2=O)c1	i
O=C(c1ccc(F)cc1)c1cccnc1	66.3
Cc1ccc(-n2nc(C)c(S(=O)(=O)c3ccccc3)c2OC(=O)c2ccco2)c(C)c1	i
CCNc1c2c3c(cccc3n(C)c1=O)C(=O)c1ccccc1-2	54
O=C(NCc1cccs1)c1cc2nc(-c3cccs3)cc(C(F)(F)Cl)n2n1	i

From PubChem
